Test results taken from PMC5540273 (PLoS ONE, 2017).

Experiments:
Conditions in all cases: concentration: 1 μM, replicates: in singlicate; n = 1
[1] = tested on: T1, PRKR
T1 construct: gene EIF2AK2

[2] = tested on: PRKX
[3] = tested on: PRP4
[4] = tested on: T2, PYK2
T2 construct: gene PTK2B

[5] = tested on: QSK
[6] = tested on: RAF1
[7] = tested on: RET
[8] = tested on: RIOK1
[9] = tested on: RIOK2
[10] = tested on: RIOK3
[11] = tested on: RIPK1
[12] = tested on: RIPK2
[13] = tested on: RIPK4
[14] = tested on: RIPK5
[15] = tested on: ROCK1
[16] = tested on: ROCK2
[17] = tested on: ROS1
[18] = tested on: RPS6KA4(Kin.Dom.1-N-terminal)
[19] = tested on: RPS6KA4(Kin.Dom.2-C-terminal)
[20] = tested on: RPS6KA5(Kin.Dom.1-N-terminal)
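Note: KINOMEscan kinase panel screen.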

Fc1ccc(-c2ncn(CCCNCc3ccccc3)c2-c2ccncc2)cc1
%Inh [1]: 0%
%Inh [2]: 0%
%Inh [3]: 17%
%Inh [4]: 1%
%Inh [5]: 1%
%Inh [6]: 0%
%Inh [7]: 18%
%Inh [8]: 0%
%Inh [9]: 11%
%Inh [10]: 28%
%Inh [11]: 9%
%Inh [12]: 0%
%Inh [13]: 29%
%Inh [14]: 26%
%Inh [15]: 27%
%Inh [16]: 32%
%Inh [17]: 0%
%Inh [18]: 0%
%Inh [19]: 32%
%Inh [20]: 0%

O=C(CCO)NCCn1ccc2ncnc(Nc3ccc(Oc4cccc(C(F)(F)F)c4)c(Cl)c3)c21
%Inh [1]: 0%
%Inh [2]: 0%
%Inh [3]: 8%
%Inh [4]: 0%
%Inh [5]: 0%
%Inh [6]: 0%
%Inh [7]: 0%
%Inh [8]: 0%
%Inh [9]: 0%
%Inh [10]: 0%
%Inh [11]: 0%
%Inh [12]: 7%
%Inh [13]: 0%
%Inh [14]: 0%
%Inh [15]: 0%
%Inh [16]: 0%
%Inh [17]: 0%
%Inh [18]: 18%
%Inh [19]: 0%
%Inh [20]: 3%

Nc1nc(-c2ccc3c(N)n[nH]c3c2)cc(N2CCC[C@@H](C(=O)Nc3ccccc3)C2)n1.O=C(O)C(F)(F)F.O=C(O)C(F)(F)F [GSK2288359]
%Inh [1]: 0%
%Inh [2]: 71%
%Inh [3]: 26%
%Inh [4]: 0%
%Inh [5]: 0%
%Inh [6]: 0%
%Inh [7]: 0%
%Inh [8]: 79%
%Inh [9]: 12%
%Inh [10]: 82%
%Inh [11]: 10%
%Inh [12]: 5%
%Inh [13]: 13%
%Inh [14]: 3%
%Inh [16]: 61%
%Inh [17]: 0%
%Inh [18]: 0%
%Inh [19]: 0%
%Inh [20]: 0%

Cn1cc(-c2ccc3c(c2)CCN3C(=O)Cc2cccc(C(F)(F)F)c2)c2c(N)ncnc21 [GSK2606414]
%Inh [1]: 0%
%Inh [2]: 16%
%Inh [3]: 9%
%Inh [4]: 0%
%Inh [5]: 0%
%Inh [6]: 14%
%Inh [7]: 78%
%Inh [8]: 28%
%Inh [9]: 18%
%Inh [10]: 0%
%Inh [11]: 75%
%Inh [12]: 1%
%Inh [13]: 3%
%Inh [14]: 9%
%Inh [15]: 4%
%Inh [16]: 13%
%Inh [17]: 0%
%Inh [18]: 16%
%Inh [19]: 0%
%Inh [20]: 25%

Clc1cccc(-c2nc(Nc3ccncc3)c3ccccc3n2)c1 [GW873004]
%Inh [1]: 0%
%Inh [2]: 12%
%Inh [3]: 50%
%Inh [4]: 4%
%Inh [5]: 0%
%Inh [6]: 46%
%Inh [7]: 0%
%Inh [8]: 40%
%Inh [9]: 0%
%Inh [10]: 46%
%Inh [11]: 25%
%Inh [12]: 10%
%Inh [13]: 0%
%Inh [14]: 0%
%Inh [15]: 0%
%Inh [16]: 0%
%Inh [17]: 20%
%Inh [18]: 51%
%Inh [19]: 1%
%Inh [20]: 32%

COc1cc2c(Nc3cccc(NC(=O)c4ccccc4)c3)ncnc2cc1OCCCN1CCOCC1 [GSK223810]
%Inh [1]: 0%
%Inh [2]: 7%
%Inh [3]: 2%
%Inh [4]: 24%
%Inh [5]: 0%
%Inh [6]: 16%
%Inh [7]: 90.8%
%Inh [8]: 38%
%Inh [9]: 10%
%Inh [10]: 24%
%Inh [11]: 0%
%Inh [12]: 31%
%Inh [13]: 0%
%Inh [14]: 8%
%Inh [15]: 34%
%Inh [16]: 14%
%Inh [17]: 0%
%Inh [18]: 9%
%Inh [19]: 0%
%Inh [20]: 9%

CCC(CC)(CC)n1cnc2c(N)ncnc21 [SKF-97620]
%Inh [1]: 0%
%Inh [2]: 0%
%Inh [3]: 14%
%Inh [4]: 7%
%Inh [5]: 27%
%Inh [6]: 7%
%Inh [7]: 4%
%Inh [8]: 21%
%Inh [9]: 8%
%Inh [10]: 0%
%Inh [11]: 0%
%Inh [12]: 1%
%Inh [13]: 41%
%Inh [14]: 25%
%Inh [15]: 44%
%Inh [16]: 0%
%Inh [17]: 0%
%Inh [18]: 24%
%Inh [19]: 13%
%Inh [20]: 14%

Cc1ccc(O)cc1Nc1cc(C(F)(F)F)nc2ccc(-c3ccncc3)cc12 [GW630823]
%Inh [1]: 0%
%Inh [2]: 8%
%Inh [3]: 0%
%Inh [4]: 17%
%Inh [5]: 0%
%Inh [6]: 0%
%Inh [7]: 9%
%Inh [8]: 14%
%Inh [9]: 0%
%Inh [10]: 13%
%Inh [11]: 13%
%Inh [12]: 17%
%Inh [13]: 0%
%Inh [14]: 15%
%Inh [15]: 0%
%Inh [16]: 0%
%Inh [17]: 5%
%Inh [18]: 8%
%Inh [19]: 0%
%Inh [20]: 0%
